Compound activity: PubChem, National Center for Advancing Translational Sciences (NCATS)
In the library only some 17% were active in any assay of this set; here they are far more common.
ATXN2 expr inh: reduces ATXN2 reporter expression in HEK-293 cells. HEK-293 ATXN2-luciferase reporter, luminescence, 24 h. Potency, µM (top dose mostly 57 µM), inactives show top-dose activity change, negative = inhibition, most hits filed as inhibitors. actives 0.72% (n = 360,000). AID 1745845; note: % is set by controls: 0 for no effect and ±100 for the full control effect; nearly all actives have a fitted effect of over 55% in size
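qHTS (up to 57 uM final) was run with 24 h compound exposure of reporter cells at 37 °C. Each well was multiplexed: SteadyGlo luminescence measured ATXN2-luciferase expression after a fluorogenic Gly-Phe-AFC viability readout (25 uM final).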
HepG2 tox: counter-screen for TGF-b inhibitors: cytotoxicity in HepG2 cells | HepG2 CAGA-GFP viability, ATP luminescence, 18 h | actives 0.76% (n = 410,000) | AID 588856 | Potency, µM (highest dose often 46.1 µM), without a hit: top-dose activity change, negative = cytotoxicity, hits mostly cytotoxic
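HepG2 CAGA-GFP cells (1000/well, DMEM with 1% FBS) received compound, then TGF-beta at 500 pg/mL final, and were incubated 18 hours at 37 degrees C. Viability was read by CellTiter-Glo luminescence. Media-only wells were set as complete cell-killing and DMSO as no toxicity.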
TDP1 cell noCPT: qHTS for Inhibitors of human tyrosyl-DNA phosphodiesterase 1 (TDP1): qHTS in cells in absence of CPT; DT40 Tdp1-/- hTDP1 cells, no CPT, ATP luminescence, 48 h; actives 15% (n = 420,000); Potency, µM (doses to about 46.2 µM), inactives show at the top dose activity change, negative = growth inhibition, hits mostly inhibitors; note: % is set by controls: 0 for no effect and ±100 for the full control effect; nearly all actives have a fitted effect of over 55% in size
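Growth kinetics read by CellTiter-Glo luminescence after ≥48 hr at 37 °C. Cells: DT40 Tdp1-/- stably carrying human TDP1, 400 per well, compound exposure in the absence of CPT (DMSO vehicle).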
TGFb inhibitor: TGF-b pathway inhibition | actives 1.2% (n = 410,000) | Potency, µM (top dose mostly 46.1 µM), for the others: at the top dose activity, negative = inhibition, most hits filed as inhibitors | HepG2 CAGA-GFP TGF-b/SMAD3 reporter, GFP fluorescence, 18 h; TGF-beta stimulated, 500 pg/mL final; note: % is set by controls: 0 for no effect and ±100 for the full control effect; nearly all actives have a fitted effect of over 65% in size
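HEPG2 CAGA-GFP cells (1000/well, DMEM with 1% FBS) were pre-incubated 2 h at 37 degrees C, given compound by pin tool, then stimulated with TGF-beta at 500 pg/mL final for 18 h before per-cell GFP fluorescence imaging.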
S2 tox: reduces viability in counter-screen for ATXN expression inhibitors | S2 cells (HEK-293 line with an ATXN2-luciferase reporter) viability, CellTiter-Fluor protease fluorescence, 24 h | Potency, µM (doses to about 56.7 µM), hits mostly cytotoxic | actives 0.49% (n = 400,000) | AID 651635; note: nearly all actives have a fitted effect of over 40% in size
TDP1 cell CPT: growth inhibition of DT40 Tdp1-/-;hTDP1 cells with camptothecin (screen for TDP1 inhibitors); Potency, µM (doses to about 46.2 µM), for inactives: at the highest dose activity change, negative = growth inhibition, hits mostly inhibitors; chicken DT40 Tdp1-/-;hTDP1 cells + 20 nM CPT, ATP luminescence, 48 h; actives 12% (n = 420,000); note: % is set by controls: 0 for no effect and ±100 for the full control effect; nearly all actives have a fitted effect of over 55% in size
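Cell growth measured by CellTiter-Glo luminescence after a minimum 48 h, 37 C compound exposure with 20 nM CPT in Tdp1-knockout DT40 cells stably expressing hTDP1, seeded 400/well; qHTS titration format.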
* = called active by the depositor; i = inactive; ? = inconclusive; / = no result given; [ ] = dose if it differs, or a comment. Calls come from the whole dose curve; as a rule, active = well fitted curve in the direction sought with a large enough effect; inconclusive = small, poorly fitted or top-dose-only effect, or another doubt; inactive = no such curve, though single readings can be large; an effect the other way counts as inactive or inconclusive. Potency is the fitted concentration of half-maximal effect.

SMILES	ATXN2 expr inh	HepG2 tox	TDP1 cell noCPT	TGFb inhibitor	S2 tox	TDP1 cell CPT
Cc1noc(C)c1C(=O)OCC(=O)/C=C1/N(C)c2ccccc2C1(C)C	-20%	23%	12µM*	18%	i	?
CCc1ccc(OCCCn2c(CCNC(=O)C3CCCCC3)nc3ccccc32)cc1	/	4%	-21%	-6%	/	?
COc1ccc(N/C=C2\CCOC2=O)cc1	0%	1%	15%	-3%	i	-9%
COc1ccc(N(CC(=O)NCCSc2ccccn2)S(=O)(=O)c2ccccc2)c(OC)c1	9%	-3%	21µM*	-11%	i	?
Cc1cccc(NC(=O)CSc2nc3c(oc4ccccc43)c(=O)n2-c2ccccc2)c1C	-13%	-35%	21µM*	-3%	?	?
CCN1CCN(Cc2ccc(C(=O)Nc3ccc(C)c(NCc4cnc(NC(=O)OC)cn4)c3)cc2C(F)(F)F)CC1	6%	-11%	-30%	-5%	i	?
COc1ccccc1N1Cc2ccccc2C1	-14%	-52%	16µM*	0%	i	26µM*
CC(=O)Nc1ccc(-c2ccnc3c2CC(C)(C(=O)NCc2ccco2)O3)cc1 (centres undefined)	-16%	0%	1.2µM*	12%	?	1.5µM*
C#CCNC(=O)C[C@@H]1C[C@@]2(C(=O)OCC)CCCC=C2N(CCCCCCCC)C1=O	?	/	13µM*	/	/	16µM*
CC(=O)OCC(NC(=O)C(CCCCNC(=O)OCc1ccccc1)NC(=O)OC(C)(C)C)C1OC(n2ccc(=O)[nH]c2=O)C(OC(C)=O)C1OC(C)=O (centres undefined)	/	1%	/	-3%	/	/
C#CCNC(=O)C[C@@H]1C[C@@]2(C(=O)OCC)CCCC=C2N(CCC2=CCCCC2)C1=O	/	/	15µM*	/	/	13µM*
FC(F)(F)C1=NNC(c2ccc3ccccc3c2)=NN1	/	-24%	?	0%	i	-19%
CC(C)=CCC[C@H](C)CC1Cc2[nH]c(=S)[nH]c(=O)c2C(c2ccc(F)cc2)O1 (some centres undefined)	-7%	14µM*	?	13µM*	?	-4%
CC(C)(C)OC(=O)N1CCC[C@H]1C(=O)N1CCC[C@H]1C(=O)NCc1ccncc1	3%	/	-11%	/	?	-17%
CC1(C)CC(NC2C3CC4CC(C3)CC2C4)CC(C)(C)N1 (centres undefined)	3%	-57%	15µM*	0%	i	18µM*
COc1cc(=O)n2c(c1C(=O)NCc1ccco1)CCN(C(=O)c1ccccc1-c1ncc[nH]1)CC2	/	/	-2%	/	i	22%
Cc1ccccc1CNC(=O)c1ccc2nc([C@@H]3O[C@H](CO)[C@H](O)[C@H](O)[C@H]3O)[nH]c2c1	0%	0%	-6%	6%	i	3%
CCC(=O)Nc1ccc(OCC2CCCO2)cc1 (centres undefined)	/	-8%	-5%	-5%	i	23%
CN(C)c1ccc(-c2ccnc3c2CC(C)(C(=O)Nc2cccc(C(F)(F)F)c2)O3)cc1 (centres undefined)	3%	-23%	?	?	i	-60%
O=C(CCSCCc1ccccn1)Nc1ccc(Cl)cc1	-6%	-16%	-18%	0%	i	-18%
O=C1c2cccc3cccc(c23)C(=O)N1CC1CCN(S(=O)(=O)c2ccccc2)CC1	4%	-4%	2%	-10%	i	28%
c1ccc(OCCNc2nc(NCC3CC3)nc3cc(-c4ccccc4)sc23)cc1	?	-92%	5.8µM*	?	16µM*	5.8µM*
